Results: PubChem BioAssay AID1345082 (National Center for Advancing Translational Sciences (NCATS), 2018)
Among all 94,000 compounds or so, about 4,000 (4.3%) were called active. Entries that show only a call come without a potency. About 29% were inconclusive and are not listed. The sample holds actives, similar compounds and a random draw of the others, so the mix is not that of the screen. Calls come from the whole dose curve; as a rule, active = well fitted inhibition curve with a large enough effect; inconclusive = small, poorly fitted or top-dose-only effect; inactive = no such curve, though single readings can be large or run the other way.

assay: Cytotoxic Profiling in NIH 3T3 Cell Line of Diverse Libraries Using Quantitative High-Throughput Screening; conditions: NIH 3T3 viability, CellTiter-Glo ATP luminescence, 48-72 h; series mostly up to 96.7 µM; note: nearly all actives have a fitted effect of over 55% in size
Text: Cell-based phenotypic screening is a commonly used approach to discover biological pathways, novel drug targets, chemical probes and high-quality hit-to-lead molecules. Many hits identified from high-throughput screening campaign are ruled out through a series of follow-up potency, selectivity/specificity, and cytotoxicity assays. Prioritization of molecules with little or no cytotoxicity for a more in-depth downstream evaluation influence the future direction of projects, so cytotoxicity profiling of the screening libraries at early stage is essential for increasing the likelihood of candidate success. In this study, we analyzed results from a cell-based cytotoxicity screening campaign, comprising nearly 10,000 compounds in NCATS annotated libraries, and over 100,000 compounds in a diversity library, evaluated in four normal cell lines (HEK 293, NIH 3T3, CRL-7250 and HaCat) and a cancer cell line (KB 3-1, a HeLa subline) with overall screening outcomes, hit rates, pan-activity and selectivity. For the annotated library, we also examined the primary targets and mechanistic pathways regularly associated with cell death. To our knowledge, this is the first study to use high-throughput screening to profile large libraries for cytotoxicity assessment in both normal and cancer cell lines. In summary, the results generated here constitutes a valuable resource for the scientific community and provides insight on identifying cytotoxic compounds with particular mechanisms of action, and prioritizing compounds with suitable cytotoxicity profile for further evaluation.
NIH 3T3 cells were seeded into white 1536-well plates using a Multidrop Combi peristaltic dispenser (ThermoFisher, Waltham, MA) at a density of 400 cells/well in 5 uL of medium respectively. A pintool (Kalypsys) was used to transfer 23 nL of compound solution to the 1536-well assay plates. After 48 or 72 hr incubation at 37 degree Celsius, 5% CO2 and 95% humidity, 2.5 uL of CellTiter-Glo (Promega) was dispensed into each well using a dispenser (Aspect Automation, St. Paul, MN) with solenoid valves (Lee Valves, Westbrook CT). Plates were left at room temperature for 10 min before imaging the ATP-coupled luminescence using a ViewLux microplate imager (PerkinElmer, Waltham, MA).
Potency is the fitted concentration of half-maximal effect.

| Structure (SMILES) | Potency |
| --- | --- |
| CCCNC(=O)OC[C@H]1C[C@@H]2CCN1C[C@@H]2c1cc(-c2ccc(OC)c(OC)c2)nn1C | inactive |
| Cn1nc(-c2cccs2)cc1[C@H]1CN2CC[C@H]1C[C@@H]2CNC(=O)Nc1ccccc1 | 100 µM (active) |
| O=C(NC[C@H]1C[C@@H]2CCN1C[C@@H]2CN1CCN(c2ncccn2)CC1)c1ccc(C(F)(F)F)cc1 | inactive |
| O=C1NC2(Cc3ccccc31)CN(CC1CC1)C2 | inactive |
| Cc1nc(-c2ccc(C(F)(F)F)cc2)cc([C@H]2CN3CC[C@H]2C[C@@H]3CNC(=O)c2ccco2)n1 | 25.1 µM (active) |
| CCNC(=O)N1CC2CN(C(C)C)CC(C1)O2 | inactive |
| O=C(Cc1ccc(F)cc1)N1CCN(C2CCN(Cc3cccnc3)C2=O)CC1 (stereo not given) | inactive |
| O=[S+]1([O-])NCC2(CCN(Cc3cccnc3)C2)Oc2ncccc21 (stereo not given) | inactive |
| O=C1NC2(Cc3ccccc31)CN(Cc1ccncc1)C2 | inactive |
| Cc1nc(-c2ccccc2)cc([C@H]2CN3CC[C@H]2C[C@@H]3CNC2CCOCC2)n1 | 31.6 µM (active) |
| CCOC(=O)[C@H]1CN(C(=O)c2cc3ccccc3s2)[C@]2(C)C(=O)Nc3ccccc3[C@H]12 | inactive |
| CCCCc1cn(C[C@H]2C[C@@H]3CCN2C[C@@H]3C(=O)NCCNC(C)=O)nn1 | inactive |
| C=CCN(C)C[C@H]1CN2CC[C@H]1C[C@@H]2CNC(=O)Nc1cccc(SC)c1 | 100 µM (active) |
| CCCSc1ncc(CN2CC[C@H]3CNC[C@H]32)cn1 | inactive |
| Cc1ccc(C(=O)N2CCC3(CC2)c2nccn2-c2ccccc2CN3C)cc1C | inactive |
| CC1=NOC2(CCN(Cc3cncs3)C2)C1 (stereo not given) | inactive |
| CC(C)N1CC2CCC(C1)N2C(=O)N1CCCC1 | inactive |
| Cc1ccc([C@@H]2CN(C(=O)c3ccco3)[C@@H]3C4CCN(CC4)[C@@H]32)cc1 | inactive |
| COc1ccc(-c2cn(C[C@H]3C[C@@H]4CCN3C[C@@H]4C(=O)NCc3ccccc3)nn2)cc1 | inactive |
| CC[C@H]1CN2CC[C@H]1C[C@@H]2CNC(=O)c1ccc(N(C)C)cc1 | inactive |
| O=C([C@H]1CN2CCC1C[C@@H]2Cn1cc(-c2ccccc2)nn1)N1CCOCC1 (stereo not given in full) | inactive |
| Cc1noc(C)c1CC(=O)N1[C@H]2CC[C@@H]1c1cnc(-c3ccccc3)nc1C2 | inactive |
| COc1ccc(CC(=O)N2Cc3ccccc3CC3(CCCN3C)C2)cc1 (stereo not given) | inactive |
| CCC(CC)c1cc([C@H]2CN3CC[C@H]2C[C@@H]3CNC(=O)NCc2ccccc2)nc(-c2ccncc2)n1 | 20 µM (active) |

| Structure (SMILES) | Potency |
| --- | --- |
| O=S(=O)(NC[C@H]1C[C@@H]2CCN1C[C@@H]2CN1CCCCC1)c1ccc(Cl)cc1 | inactive |
| CC[C@H]1CN2CC[C@H]1C[C@@H]2CNCc1cccc(C#N)c1 | inactive |
| CC1=NOC2(CCN(Cc3c[nH]c4ccccc34)CC2)C1 | inactive |
| O=C(COc1ccccc1)N1C[C@@H]2C[C@H](C1)c1c(-c3ccccc3F)ccc(=O)n1C2 | inactive |
| CC(C)NC(=O)NC[C@H]1C[C@@H]2CCN1C[C@@H]2CN1CCCC1 | inactive |
| CCCCc1cn(C[C@H]2CC3CCN2C[C@@H]3C(=O)NCc2ccccc2)nn1 (stereo not given in full) | inactive |
| COc1cc2c(cc1OCc1ccccc1)NC(=O)C21CCN(CCC(C)C)CC1 | 89.1 µM (active) |
| COc1ccc(-c2cc([C@H]3CN4CC[C@H]3C[C@@H]4CNC(=O)c3ccccc3)n(C)n2)cc1OC | inactive |
| Cc1nc(-c2ccc(N(C)C)cc2)cc([C@H]2CN3CC[C@H]2C[C@@H]3CNC(=O)C2CCC2)n1 | 89.1 µM (active) |
| Cc1ccc(S(=O)(=O)NC[C@H]2C[C@@H]3CCN2C[C@@H]3CN2CCN(c3ncccn3)CC2)cc1 | inactive |
| CCC(CC)c1cc([C@H]2CN3CC[C@H]2C[C@@H]3CNS(=O)(=O)Cc2ccccc2)nc(-c2ccncc2)n1 | 22.4 µM (active) |
| FC(F)(F)CN1C2CCC1CN(c1ccc(Cl)nn1)C2 | inactive |
| Cc1ccccc1-c1ccc2n(c1=O)C[C@H]1C[C@@H]2CN(C(=O)CSCC(=O)O)C1 | inactive |
| Cc1ccc([C@@H]2CN(Cc3ncc[nH]3)[C@@H]3C4CCN(CC4)[C@@H]32)cc1 | inactive |
| COc1ccccc1-c1cc([C@H]2CN3CC[C@H]2C[C@@H]3CNC(C)=O)n(C)n1 | inactive |
| O=[N+]([O-])c1ccc(N2CC3CCC(C2)N3CC(F)(F)F)nc1 | inactive |
| CCC(=O)N1CCC2(CC1)c1nccn1-c1ccccc1CN2CC(C)C | inactive |
| Cc1nc(-c2ccc(C(F)(F)F)cc2)cc([C@H]2CN3CC[C@H]2C[C@@H]3CNC(=O)C2CCC2)n1 | 20 µM (active) |
| COCCC(=O)N1CCC2(CC1)c1nccn1-c1ccccc1CN2CC(C)C | inactive |
| Cn1cc(CN2CCN(C(=O)COc3ccc(F)cc3)CC2)ccc1=O | inactive |
| COc1ccc(C(=O)NC[C@H]2C[C@@H]3CCN2C[C@@H]3c2cc(-c3ccccc3)nn2C)cc1 | 89.1 µM (active) |
| COc1ccc([C@@H]2CN(C(=O)c3c(C)noc3C)[C@@H]3C4CCN(CC4)[C@@H]32)cc1 | inactive |
| COc1ccccc1-c1cc([C@H]2CN3CC[C@H]2C[C@@H]3CNC(=O)c2ccco2)nc(C)n1 | inactive |
| CCCS(=O)(=O)NC[C@H]1C[C@@H]2CCN1C[C@@H]2c1cc(C2CCCC2)nn1C | inactive |

| Structure (SMILES) | Potency |
| --- | --- |
| Cn1nc(-c2cccs2)cc1[C@H]1CN2CC[C@H]1C[C@@H]2CNC(=O)CCCC(=O)O | inactive |
| O=C(O)COCC(=O)N1C[C@@H]2C[C@H](C1)c1c(-c3ccc4ccccc4c3)ccc(=O)n1C2 | inactive |
| CC(=O)NCCNC(=O)[C@H]1CN2CCC1C[C@@H]2Cn1cc(-c2ccc(C(C)(C)C)cc2)nn1 (stereo not given in full) | inactive |
| O=C(N1[C@H]2CC[C@@H]1c1cnc(-c3ccccc3)nc1C2)C1(c2ccccc2)CC1 | inactive |
| COc1cc2c(cc1-c1ccncc1)NC(=O)C21CCN(C(C)=O)CC1 | 28.2 µM (active) |
| COc1ccc(-c2cc([C@H]3CN4CC[C@H]3C[C@@H]4CNS(=O)(=O)Cc3ccccc3)n(C)n2)cc1OC | inactive |
| CNC1CCOCC1 | inactive |
| Cn1cccc1CN1CCC2(COc3ccncc3[S+](=O)([O-])N2)C1 (stereo not given) | inactive |
| CC(C)N1C[C@@H]2OCC(=O)N(Cc3cccnc3)[C@@H]2C1 | inactive |
| COc1cc2c(cc1OCc1ccccc1)NC(=O)C21CCN(C(=O)C(C)C)CC1 | 14.1 µM (active) |
| O=S1(=O)NCC2(CCN(Cc3ccc(Cl)s3)C2)Oc2ncccc21 (stereo not given) | inactive |
| CCOC(=O)[C@H]1CN(C(=O)N2CCOCC2)[C@]2(C)C(=O)N(CC(=O)N(C)C)c3ccccc3[C@H]12 | inactive |
| CN(Cc1ccccc1)C[C@H]1CN2CC[C@H]1C[C@@H]2CNC(=O)Nc1cccc(C#N)c1 | 100 µM (active) |
| COc1cc2c(cc1OC1CCCC1)NC(=O)C21CCN(C(=O)c2ccnn2C)CC1 | inactive |
| FC(F)(F)CN1C2CCC1CN(c1cccc(Cl)n1)C2 | inactive |
| CN(C)[C@@H]1CN(C(=O)Cc2ccc(F)cc2)C[C@H]1CO | inactive |
| COc1ccc(-c2cc([C@H]3CN4CC[C@H]3C[C@@H]4CNC(=O)C3CC3)n(C)n2)cc1OC | inactive |
| CN(CCc1ccccn1)C[C@H]1CN2CC[C@H]1C[C@@H]2CNC(=O)c1ccccc1 | inactive |
| CN(C)C(=O)[C@H]1CN2CCC1C[C@@H]2Cn1cc(-c2ccc(-c3ccccc3)cc2)nn1 (stereo not given in full) | inactive |
| C#C[C@H]1CN2CC[C@H]1C[C@@H]2CNC(=O)C1CC1 | inactive |
| COc1ccccc1-c1cc([C@H]2CN3CC[C@H]2C[C@@H]3CNC(=O)c2ccco2)n(C)n1 | inactive |
| Cc1nc(-c2ccccc2)cc([C@H]2CN3CC[C@H]2C[C@@H]3CNC2CCN(C)CC2)n1 | 56.2 µM (active) |
